Data on 13 compounds can be found in PubChem BioAssay.

Activity calls are given as the source filed them.

Assay [1] in a line: optical density shifts of acrAB sulA E. coli – strain DRC41, OD650, 48 h, E. coli filamentation inducer project, primary screen (AID 1152).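 Further: E. coli MC1000 strain DRC41 lacking acrAB efflux pump and sulA.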 Conditions: higher = more signal, called active from +8 up or from −8 down.
The nature of assay [2]: probe aLefty1 binding on compound microarray – biochemical, small-molecule microarray, 635/667 nm fluorescence, primary screen (AID 1153).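 Further: score merges spot fluorescence with signal-to-noise ratio from the scanned slide images.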 As to conditions: higher = more signal.
Assay [3] is described as follows: plasmodial surface anion channel blockers, osmotic lysis – cell-based, P. falciparum Indochina, OD700, 1 h, primary screen (AID 1154). As to conditions: P. falciparum Indochina infected RBC osmotic lysis, higher = more signal, called active from +8 up or from −8 down.
The nature of assay [4]: plasmodial surface anion channel blockers, osmotic lysis – cell-based, P. falciparum Indochina, OD700, 2 h, primary screen (AID 1155).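 Further: lysis reports solute entry through the parasite surface anion channel PSAC.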 Conditions: P. falciparum Indochina infected erythrocytes, higher = more signal, called active from +8 up or from −8 down.
Assay [5] in a line: changes in parasitized red cell lysis, either direction – P. falciparum Indochina, OD700, 3 h, PSAC antagonist project, primary screen (AID 1156). Conditions: P. falciparum-infected erythrocytes, osmotic lysis, higher = more signal, called active from +8 up or from −8 down.
A short description of assay [6]: plasmodial surface anion channel blockers, osmotic lysis – cell-based, P. falciparum Indochina, OD700, 18 h, primary screen (AID 1157). Conditions: P. falciparum Indochina infected erythrocytes, osmotic lysis OD700, 18 h; higher = more signal, called active from +8 up or from −8 down.
A short description of assay [7]: S6 kinase pathway phospho-S6 level changes – cell-based, A549, cytoblot, luminescence, serum-stimulated, primary screen (AID 1158).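 Further: serum-stimulated A549 lung adenocarcinoma cells; signal is phosphorylated S6 detected by cytoblot immunostaining with HRP secondary.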 As to conditions: 5 h, higher = more signal.
Assay [8] deals with NADPH oxidase 2 (Homo sapiens) (UniProt P04839). Description: compounds shifting NOX2 Amplex Red fluorescence – cell-based, HEK293-NOX2, PMA-stimulated, NOX inhibitor project, primary screen (AID 1159). Further: test concentration not given here. Conditions: 45 min, higher = more signal, called active from +8 up or from −8 down.
NADPH oxidase 2 (Homo sapiens), sequence (P04839 whole entry, looked up): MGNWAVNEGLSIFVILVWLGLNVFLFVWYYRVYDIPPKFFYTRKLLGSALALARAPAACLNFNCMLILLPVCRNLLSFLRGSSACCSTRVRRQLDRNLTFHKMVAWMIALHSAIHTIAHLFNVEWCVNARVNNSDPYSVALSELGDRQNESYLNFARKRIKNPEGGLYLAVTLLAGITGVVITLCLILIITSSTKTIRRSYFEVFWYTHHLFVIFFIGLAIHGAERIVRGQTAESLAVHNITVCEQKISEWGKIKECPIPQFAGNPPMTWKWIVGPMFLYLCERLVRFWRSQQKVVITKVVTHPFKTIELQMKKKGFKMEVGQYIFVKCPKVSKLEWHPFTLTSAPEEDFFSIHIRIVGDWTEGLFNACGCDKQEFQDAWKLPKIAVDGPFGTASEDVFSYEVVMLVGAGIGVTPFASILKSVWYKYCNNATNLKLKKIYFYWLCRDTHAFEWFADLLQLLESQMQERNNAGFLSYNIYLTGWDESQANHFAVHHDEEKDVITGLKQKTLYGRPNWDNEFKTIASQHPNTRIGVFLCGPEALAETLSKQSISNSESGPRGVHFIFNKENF
The target in assay [9] is NADPH oxidase 4 (Homo sapiens) (UniProt Q9NPH5). Description: compounds shifting NOX4 Amplex Red fluorescence – cell-based, HEK293-NOX4, tetracycline-induced, NOX inhibitor project, primary screen (AID 1160). As to conditions: HEK293-NOX4, Amplex Red H2O2 fluorescence, 45 min; higher = more signal, called active from +8 up or from −8 down.
NADPH oxidase 4 (Homo sapiens), sequence (Q9NPH5 whole entry, looked up): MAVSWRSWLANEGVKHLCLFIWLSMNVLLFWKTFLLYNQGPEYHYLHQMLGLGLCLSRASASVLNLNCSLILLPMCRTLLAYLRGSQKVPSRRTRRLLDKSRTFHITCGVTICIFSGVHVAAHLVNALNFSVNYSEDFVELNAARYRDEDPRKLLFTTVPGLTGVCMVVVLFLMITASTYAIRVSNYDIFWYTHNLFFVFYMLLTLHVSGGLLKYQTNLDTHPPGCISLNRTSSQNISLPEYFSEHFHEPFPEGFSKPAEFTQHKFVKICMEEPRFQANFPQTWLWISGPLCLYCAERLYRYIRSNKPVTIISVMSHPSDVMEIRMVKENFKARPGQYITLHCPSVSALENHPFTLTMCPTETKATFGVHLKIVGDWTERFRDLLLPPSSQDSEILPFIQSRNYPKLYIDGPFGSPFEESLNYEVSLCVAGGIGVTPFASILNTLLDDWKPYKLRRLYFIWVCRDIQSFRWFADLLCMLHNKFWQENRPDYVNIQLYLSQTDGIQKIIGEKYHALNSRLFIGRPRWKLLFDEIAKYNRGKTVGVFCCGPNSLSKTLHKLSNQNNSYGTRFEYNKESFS
In assay [10] the target is NADPH oxidase 5 (Homo sapiens) (UniProt Q96PH1). Description: compounds shifting NOX5 Amplex Red fluorescence – cell-based, HEK293-NOX5, NOX inhibitor project, primary screen (AID 1161). As to conditions: HEK293-NOX5, ionomycin, 45 min, higher = more signal.
NADPH oxidase 5 (Homo sapiens), sequence (Q96PH1 whole entry, looked up): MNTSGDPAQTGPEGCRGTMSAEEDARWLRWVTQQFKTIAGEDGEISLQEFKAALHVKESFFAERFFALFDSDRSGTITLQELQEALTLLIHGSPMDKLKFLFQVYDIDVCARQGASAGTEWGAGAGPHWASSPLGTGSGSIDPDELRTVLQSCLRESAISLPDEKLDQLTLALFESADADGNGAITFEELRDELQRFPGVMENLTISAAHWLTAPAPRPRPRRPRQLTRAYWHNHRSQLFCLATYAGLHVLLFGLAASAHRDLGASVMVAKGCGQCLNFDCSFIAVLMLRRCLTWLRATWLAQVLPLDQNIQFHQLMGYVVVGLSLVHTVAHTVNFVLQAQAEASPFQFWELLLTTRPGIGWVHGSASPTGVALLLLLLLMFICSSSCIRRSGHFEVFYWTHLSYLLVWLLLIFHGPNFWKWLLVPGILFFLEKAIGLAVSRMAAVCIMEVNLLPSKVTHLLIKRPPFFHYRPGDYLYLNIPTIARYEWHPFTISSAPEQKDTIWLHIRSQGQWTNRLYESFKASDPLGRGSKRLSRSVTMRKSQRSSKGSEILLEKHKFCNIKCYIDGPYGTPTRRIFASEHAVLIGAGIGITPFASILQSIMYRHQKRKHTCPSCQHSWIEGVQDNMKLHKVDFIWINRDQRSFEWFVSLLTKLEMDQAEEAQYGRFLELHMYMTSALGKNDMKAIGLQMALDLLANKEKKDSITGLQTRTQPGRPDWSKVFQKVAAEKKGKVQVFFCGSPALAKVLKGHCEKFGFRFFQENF

On to `COc1cc2c(cc1OC)CN(C(=O)[C@@H]1[C@H]3C(=O)O[C@H](c4ccccc4)[C@H](c4ccccc4)N3[C@H](c3ccccc3OCCO)[C@@]13C(=O)Nc1ccc(C#CCNC(N)=O)cc13)CC2`, for which the z-score was 0.97 (inactive) in assay [1]; 1.14 (inactive) in assay [3]; -0.45 (inactive) in assay [4]; 0.333 (inactive) in [5]; -2.15 (inactive) in assay [6]; 3.09 in assay [7]. Moreover, the values for the z-score in assay [8], in [9] and in assay [10] were 1.24 (inactive), 0.964 (inactive) and -0.0555, respectively. Moreover, the composite z-score in assay [2] worked out at 0.882.
`COCCOC(=O)N1C(=O)[C@@]2(c3cc(C#CC4=CCCCC4)ccc31)[C@H](C(=O)NC[C@H](O)c1ccccc1)[C@H]1C(=O)O[C@H](c3ccccc3)[C@H](c3ccccc3)N1[C@@H]2c1ccc(O)cc1`: the z-score is 1.8 (inactive) in assay [1]; 0.602 (inactive) in [3]; 0.793 (inactive) in assay [4]; 0.0873 (inactive) in [5]; 0.554 (inactive) in assay [6]; -0.176 in [7]. For the same compound, the z-score is 1.2 (inactive) in [8], 0.349 (inactive) in assay [9] and 1.22 in assay [10]. The same compound displayed a composite z-score in assay [2] of 0.265.
With `O=C1C2C=CC(C(O)c3ccc(-c4ccccc4)s3)N(n3cnnc3)C2C(=O)N1Cc1ccccc1` (stereo not given), the z-score in [1] is -0.613 (inactive); in [3] it was 2.44 (inactive); in assay [4], 1.41 (inactive); in [5], 0.605 (inactive); in [6] it was 0.832 (inactive); in assay [7], 0.0424. Also, the z-score in assay [8] is -0.547 (inactive); in assay [9] it was -0.149 (inactive); in assay [10] it was -0.918. In addition, the composite z-score in assay [2] worked out at 0.284.
Consider `COC(=O)[C@@]1(Cc2ccccc2)[C@H]2c3cc(C(=O)N4CCCC4)n(Cc4ccc(C)o4)c3C[C@H]2CN1C(=O)c1ccccc1`, for which the z-score in [1] was -1.71 (inactive); in assay [3], 1.63 (inactive); in [4] it was 0.547 (inactive); in assay [5], 0.278 (inactive); in [6], 0.52 (inactive); in assay [7], -0.504. The values for the z-score in assay [8], in assay [9] and in [10] were -0.254 (inactive), -0.867 (inactive) and -1.17, respectively. For the same compound, the composite z-score in assay [2] was determined as 0.198.
Turning to `[N-]=[N+]=Nc1ccccc1C[C@]1(C(=O)NCCN2CCOCC2)N=C(c2ccc(OCCCO)cc2)O[C@H]1c1ccccc1`, the z-score in assay [1] is 0.0623 (inactive); in assay [3], 14.1 (active); in [4], 1.53 (inactive); in [5], 1.37 (inactive); in assay [6], 0.766 (inactive); in [7], -0.0135. The z-score was -1.92 (inactive) in assay [8], 0.0642 (inactive) in assay [9] and -1.32 in assay [10]. The compound further registered a composite z-score in assay [2] of 0.728.
`COC(=O)c1c(CC[C@@H](CO)NC(=O)N[C@@H](Cc2ccccc2)Cn2cc(C3(O)CCCCC3)nn2)oc(C(C)=O)c1C(=O)OC`: the z-score in [1] is 1.27 (inactive); in [3] it was 2.27 (inactive); in assay [4], 0.566 (inactive); in assay [5] it was 0.999 (inactive); in [6] it was 0.312 (inactive); in assay [7], 1.93. Further, the z-score in [8] was -5.26 (inactive); in assay [9], -2.18 (inactive); in [10], -4.82. In [2], this compound returned a composite z-score of 0.101.
On to `COc1c(C)cc(-c2cc3c(c(-c4ccc(Oc5ccccc5)cc4)n2)[Si](C(C)C)(C(C)C)OC3)cc1C`, for which the z-score in assay [1] is -1.42 (inactive); in assay [3], 0.219 (inactive); in assay [4], 0.603 (inactive); in assay [5] it was 0.392 (inactive); in assay [6] it was 0.63 (inactive); in assay [7], -0.817. The z-score was -0.445 (inactive) in assay [8], 0.722 (inactive) in [9] and -0.958 in assay [10]. Moreover, the composite z-score in assay [2] came to 0.13.
In the case of `CO[C@H]1O[C@H](CO)[C@@H](OC(=O)Nc2ccc3c(c2)OCO3)[C@H](OC(=O)Nc2ccccc2)[C@H]1OC(=O)Nc1ccccc1`, the z-score in assay [1] is -0.495 (inactive); in assay [3], 4.11 (inactive); in assay [4], 0.777 (inactive); in [5] it was 0.756 (inactive); in [6] it was 0.421 (inactive); in [7], 0.258. Also, the z-score is -6.93 (inactive) in assay [8], -0.649 (inactive) in [9] and -2.08 in assay [10]. For the same compound, the composite z-score in assay [2] worked out at 0.227.
Turning to `C[N+](C)(C)CCCCCCNC(=O)[C@H]1C[C@H]2C(=O)N3CCC[C@H]3C(=O)N2[C@H]1c1ccc(O)cc1`, the z-score is 0.864 (inactive) in assay [1]; 1.37 (inactive) in assay [3]; -0.948 (inactive) in [4]; -0.937 (inactive) in assay [5]; -1.44 (inactive) in [6]; 0.707 in assay [7]. For the same compound, the z-score in assay [8] was -0.87 (inactive); in assay [9], -1 (inactive); in assay [10], -2.81. Moreover, in assay [2], the composite z-score was -0.0489.
For the compound `C=CCC(OC(C)=O)[C@@H]1[C@@H](N(Cc2ccc(-c3ccccc3)cc2)C(=O)Cc2ccc(OC)cc2)c2cc(OCCCO)ccc2N1C(=O)c1ccc2ccccc2n1` (stereo not given in full), the z-score was 0.165 (inactive) in [1]; 2.27 (inactive) in [3]; 0.925 (inactive) in [4]; -0.165 (inactive) in assay [5]; 1.02 (inactive) in assay [6]; 0.751 in [7]. In addition, the z-score was -2.73 (inactive) in assay [8], 1.41 (inactive) in [9] and 2.5 in [10]. This compound also gave a composite z-score in assay [2] of 0.167.
`COCCOC(=O)N1C(=O)[C@@]2(c3cc(C#CCC(C(=O)OC)C(=O)OC)ccc31)[C@H](c1ccccc1OCCO)N1[C@H](c3ccccc3)[C@H](c3ccccc3)OC(=O)[C@H]1[C@@H]2C(N)=O`: the z-score was 0.483 (inactive) in [1]; 7.64 (inactive) in assay [3]; 2.55 (inactive) in assay [4]; 0.678 (inactive) in assay [5]; 1.42 (inactive) in assay [6]; -0.127 in [7]. For the same compound, the z-score in assay [8] was 0.821 (inactive); in [9], 0.383 (inactive); in [10], -1.85. Besides, the composite z-score in assay [2] came out at 0.479.
With `CC(C)N1CC=CC23O[C@@H]4C=CCOC(=O)[C@@H]4[C@H]2C(=O)N(CCO)[C@@H]3C1=O` (stereo not given in full), the z-score in assay [1] is 0.759 (inactive); in [3], -0.0173 (inactive); in assay [4] it was 0.257 (inactive); in [5], -0.288 (inactive); in assay [6], 0.6 (inactive); in assay [7] it was 0.121. Besides, the values for the z-score in [8], in [9] and in assay [10] were 0.603 (inactive), 0.865 (inactive) and 0.913, respectively. The same compound returned a composite z-score in assay [2] of -0.0559.
Consider `CC(C)Cc1ccc(CN2CC[C@@H](NS(=O)(=O)c3ccccc3)C2)cc1`, for which the z-score is -19.2 (active) in assay [1]; 2.49 (inactive) in assay [3]; 0.408 (inactive) in [4]; 0.306 (inactive) in [5]; 0.574 (inactive) in [6]; 0.709 in [7]. The z-score in [8] is 0.312 (inactive); in assay [9] it was -0.907 (inactive); in [10], -3.68. Also, the composite z-score in assay [2] is -0.198.
